# In PubChem BioAssay:
# Several values for one entry are separate records, joined by “and”; a condition that tells them apart may be missing. Equal entries are not always repeated. Results filed as inconclusive are left out. Activity calls are given as the source filed them. Unless noted, the rule behind the calls is not given here.
# Tests used:
# [1] = signal quenchers or enhancers, Cy5 substrate/SSB – biochemical, NIH Clinical Collection, E. coli SSB, artefact control for HCV NS3 helicase inhibitor project (AID 743268); conditions: Cy5-oligo bound E. coli SSB, fluorescence interference
# [2] = system: Hepatitis C virus NS3 helicase; experiment: blockers of NS3h binding to DNA – biochemical, fluorescence polarization, NIH Clinical Collection, primary screen (AID 743270); conditions: NS3 helicase binding to Cy5-dT15 DNA, stronger effect = higher value, concentration not given here
# [3] = molecular target: Single-stranded DNA-binding protein (Escherichia coli (strain K12)) (UniProt P0AGE0); experiment: SSB-ssDNA binding inhibitors – biochemical, fluorescence polarization, NIH Clinical Collection, counter-screen for HCV NS3 helicase inhibitor project (AID 743271; in the data active = inhibition above about 28%); conditions: E. coli SSB-DNA binding, stronger effect = higher value, concentration not given here
# [4] = compounds distorting NS3 helicase fluorescence signal – biochemical, NIH Clinical Collection, artefact control for HCV NS3 helicase inhibitor project (AID 743272); conditions: fluorescence interference counterscreen, HCV NS3 helicase assay; stronger effect = lower value;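 note: HCV NS3 helicase with a Cy5 labelled single stranded DNA probe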
# [5] = system: Neuropilin-2 / VEGF-C interaction (human); experiment: small molecules blocking Neuropilin-2/VEGF-C interaction – biochemical, microplate binding format, z-score (AID 743281); conditions: microplate NRP2/VEGF-C binding assay; stronger effect = lower value
# [6] = viability loss in pontine glioma line – cell-based, SU-DIPG-XVII, MIPE5.0, CellTiter-Glo, qHTS, dose response (AID 1347060; cut-off not given, nearly all actives have AC50 up to about 26 µM); conditions: CellTiter-Glo ATP luminescence
# [7] = viability loss in pontine glioma line – cell-based, SU-DIPG-XIII, MIPE4.0, CellTiter-Glo, qHTS, dose response (AID 1347061; cut-off not given, nearly all actives have AC50 up to about 37 µM;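 note: cells exposed to compound for 48 hours before readout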); conditions: CellTiter-Glo ATP luminescence
# [8] = viability loss in pontine glioma line – cell-based, JHH-DIPG-1, MIPE4.0, CellTiter-Glo, qHTS, dose response (AID 1347062; cut-off not given, nearly all actives have AC50 up to about 27 µM); conditions: JHH-DIPG-1 viability, CellTiter-Glo ATP luminescence
# [9] = viability loss in pontine glioma line – cell-based, SU-DIPG-IV, MIPE4.0, CellTiter-Glo, qHTS, dose response (AID 1347063; cut-off not given, nearly all actives have AC50 up to about 30 µM;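 note: compound exposure lasted 48 hours before the viability readout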); conditions: CellTiter-Glo ATP luminescence
# [10] = growth inhibition of DIPG cells – cell-based, MIPE4.0 library, CellTiter-Glo luminescence, qHTS (AID 1347066; cut-off not given, nearly all actives have AC50 up to about 30 µM;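 note: cells exposed to compound for 48 hours before readout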); conditions: SU-DIPG-VI viability, CellTiter-Glo ATP luminescence
# [11] = JHH-DIPG-1 glioma cell viability, MIPE5.0 library, CellTiter-Glo luminescence, qHTS (AID 1347067; cut-off not given, nearly all actives have AC50 up to about 26 µM;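 note: cells exposed to compound for 48 hours before readout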); conditions: JHH-DIPG-1 glioma viability, CellTiter-Glo ATP luminescence
# [12] = growth inhibition of DIPG cells – cell-based, MIPE5.0 library, qHTS (AID 1347068; cut-off not given, nearly all actives have IC50 up to about 30 µM); conditions: SU-DIPG-XXV viability
# F380Y/beta4 = experiment: BK channel mutant inhibitors and activators – cell-based, U2OS BacMam, thallium flux, beta subunits, selectivity assay, profiling panel (AID 1259406;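 active = thallium flux through the channel raised or lowered by more than 3 SD from vehicle-only wells, actives on both sides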;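 note: initial slope of Thallos dye fluorescence rise after thallium is added; log ratio against the mean of 0.3% DMSO vehicle wells on the same plate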); conditions: U2OS BacMam BK variants, at 30 µM
# [13] = molecular target: Calcium-activated potassium channel subunit alpha-1 (Homo sapiens) + Leucine-rich repeat-containing protein 26 (Homo sapiens) (UniProt Q12791+Q2I0M4); experiment: as above; conditions: U2OS BacMam BK variants, F380Y/Slo1WT/gamma1, at 30 µM
# R275C/beta4 = experiment: as above; conditions: U2OS BacMam BK variants, at 30 µM
# [14] = system: Aerobactin synthetase IucA (Klebsiella pneumoniae); experiment: inhibition of K. pneumoniae IucA enzyme – biochemical, Tocris library, absorbance (AID 1345561); conditions: purified IucA enzyme assay, absorbance (OD) read-out; stronger effect = lower value;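 tested at 8 µM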;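 note: 100% = enzyme without compound and 0% = no enzyme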
# [15] = growth inhibition, single agent or in combination, cell-based, chromothripsis tumors, cisplatin or BGB combos (AID 1671449; in the data active = inhibition above about 80%;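 note: cells exposed for 96 hours; 0% = vehicle DMSO and 100% = killing by high DMSO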); conditions: LFS_MB_P medulloblastoma cells
# [16] = growth inhibition, single agent and combos, cell-based, chromothripsis tumors, cisplatin or BGB combos (AID 1671450; in the data active = inhibition above about 80%;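 note: cells exposed to compound for four days; 0% = vehicle DMSO and 100% = cell killing by high DMSO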); conditions: HDN33 neuroblastoma cells, stronger effect = higher value
# [17] = growth inhibition, single agents and combos, ICB984, cell-based, cisplatin or BGB combos, synergistic combos for chromothripsis tumors (AID 1671451); conditions: ICB984 medulloblastoma cells, drug combinations, stronger effect = higher value;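 note: cells exposed for 96 hours before readout; 0% = vehicle DMSO and 100% = killing by high DMSO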
# [18] = growth inhibition, single agents and combos, HTB85, cell-based, BGB or cisplatin IC20 combos, synergistic combos for chromothripsis tumors (AID 1671453; in the data active = inhibition above about 80%;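 note: cells exposed for 96 hours before readout; 0% = vehicle DMSO and 100% = high DMSO killing control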); conditions: HTB85 osteosarcoma cells, drug combinations, stronger effect = higher value
# Sequence of Calcium-activated potassium channel subunit alpha-1 (Homo sapiens) + Leucine-rich repeat-containing protein 26 (Homo sapiens) (Q2I0M4 whole entry, looked up, one chain of several): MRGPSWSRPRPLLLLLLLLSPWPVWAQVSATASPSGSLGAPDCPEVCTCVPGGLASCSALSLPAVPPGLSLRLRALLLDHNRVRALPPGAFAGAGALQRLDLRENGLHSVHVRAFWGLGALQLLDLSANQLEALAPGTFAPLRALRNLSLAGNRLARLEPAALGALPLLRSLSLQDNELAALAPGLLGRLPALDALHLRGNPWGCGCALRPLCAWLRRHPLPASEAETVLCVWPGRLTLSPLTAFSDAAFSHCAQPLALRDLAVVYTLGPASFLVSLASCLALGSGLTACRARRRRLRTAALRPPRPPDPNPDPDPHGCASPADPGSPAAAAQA
smiles,measurement,setting,value
CNCC(O)c1ccc(O)cc1 (stereo unspecified),fluorescence ratio,[1],0.99 (inactive)
same,inhibition,[2],-1.09% (inactive)
same,inhibition,[3],-0.39% (inactive)
same,fluorescence ratio,[4],0.96 (inactive)
same,z-score,[5],-0.502 (inactive)
same,outcome,[6],inactive
same,outcome,[7],inactive
same,outcome,[8],inactive
same,outcome,[9],inactive
same,outcome,[10],inactive
same,outcome,[11],inactive
same,outcome,[12],inactive
same,log fold change Tl+ flux,F380Y/beta4,-0.01 (inactive)
same,log fold change Tl+ flux,[13],0.0291 (inactive)
same,log fold change Tl+ flux,R275C/beta4,-0.013 (inactive)
c1ccc2c(c1)Nc1ccccc1S2,fluorescence ratio,[1],0.96 (inactive)
same,inhibition,[2],1.53% (inactive)
same,inhibition,[3],5.12% (inactive)
same,fluorescence ratio,[4],0.95 (inactive)
same,z-score,[5],0.0903 (inactive)
same,log fold change Tl+ flux,F380Y/beta4,-0.0296 (inactive)
same,log fold change Tl+ flux,[13],-0.0274 (inactive)
same,log fold change Tl+ flux,R275C/beta4,-0.0162 (inactive)
O=C(O)C(Cl)Cl,fluorescence ratio,[1],0.97 (inactive)
same,inhibition,[2],-0.4% (inactive)
same,inhibition,[3],0.67% (inactive)
same,fluorescence ratio,[4],0.96 (inactive)
same,z-score,[5],0.208 (inactive)
same,remaining activity,[14],99.4% (inactive)
same,log fold change Tl+ flux,F380Y/beta4,-0.0155 (inactive)
same,log fold change Tl+ flux,[13],-0.0139 (inactive)
same,log fold change Tl+ flux,R275C/beta4,-0.0167 (inactive)
CCOC(=O)c1cncn1C(C)c1ccccc1 (stereo unspecified),log fold change Tl+ flux,F380Y/beta4,0.0301 (inactive)
same,log fold change Tl+ flux,[13],-0.00742 (inactive)
same,log fold change Tl+ flux,R275C/beta4,-0.000383 (inactive)
CN1C(=O)COc2c(C(=O)NC3CN4CCC3CC4)cc(Cl)cc21 (stereo unspecified),fluorescence ratio,[1],1.03 (inactive)
same,inhibition,[2],2.77% (inactive)
same,inhibition,[3],3.75% (inactive)
same,fluorescence ratio,[4],1.02 (inactive)
same,z-score,[5],0.29 (inactive)
same,outcome,[6],inactive
same,outcome,[7],inactive
same,outcome,[8],inactive
same,outcome,[9],inactive
same,outcome,[12],inactive
same,log fold change Tl+ flux,F380Y/beta4,0.0243 (inactive)
same,log fold change Tl+ flux,[13],0.0336 (inactive)
same,log fold change Tl+ flux,R275C/beta4,-0.016 (inactive)
COc1cc(N)c(Cl)cc1C(=O)NC1CN2CCC1CC2 (stereo unspecified),fluorescence ratio,[1],0.94 (inactive)
same,inhibition,[2],-2.77% (inactive)
same,inhibition,[3],9.91% (inactive)
same,fluorescence ratio,[4],0.87 (inactive)
same,z-score,[5],-0.38 (inactive)
same,remaining activity,[14],124% (inactive)
O=P1(NCCCl)OCCCN1CCCl (stereo unspecified),outcome,[6],inactive
same,outcome,[7],inactive
same,outcome,[8],inactive
same,outcome,[10],inactive
same,outcome,[11],inactive
same,outcome,[12],inactive
same,inhibition,"[15]; at 0.5 µM, stronger effect = higher value",-12.1% (inactive) and -23.4% (inactive)
same,inhibition,"[15]; measured here: combination with BGB IC20, at 0.005 µM",-22%
same,inhibition,"[15]; measured here: combination with BGB IC40, at 0.005 µM",-15% and -23.6%
same,inhibition,"[15]; measured here: combination with BGB IC40, at 0.05 µM",-22.5% and -36.7%
same,inhibition,"[15]; measured here: combination with cisplatin, at 0.5 µM, stronger effect = higher value",-34.3% and -30.8%
same,inhibition,"[15]; measured here: combination with cisplatin, at 5 µM, stronger effect = higher value",-44% and -49.9%
same,inhibition,"[16]; BGB combo, at 5 µM",-18.3% and -55.5%
same,inhibition,[16]; at 0.5 µM,2.74% (inactive) and -43.1% (inactive)
same,inhibition,"[16]; cisplatin combo, at 5 µM",-14.3% and -32.8%
same,inhibition,"[16]; measured here: with BGB IC20 combination, at 0.5 µM",36.5% and -51.2%
same,inhibition,"[16]; measured here: with cisplatin IC20 combination, at 0.5 µM",-4.58% and -35.3%
same,inhibition,"[16]; single agent, at 5 µM",-24.7% and -29.3%
same,inhibition,"[17]; BGB IC20 combo, at 0.005 µM",-4.87% and -19.5%
same,inhibition,"[17]; BGB IC40 combo, at 0.005 µM",-32.7% and -24.5%
same,inhibition,"[17]; BGB IC40 combo, at 0.05 µM",-25.4% and -42.1%
same,inhibition,[17]; at 0.5 µM,-22% (inactive) and -43% (inactive)
same,inhibition,"[17]; cisplatin combo, at 0.05 µM",-25.4% and -47.2%
same,inhibition,"[17]; cisplatin combo, at 0.5 µM",-28.2% and -28.3%
same,inhibition,"[17]; cisplatin combo, at 5 µM",-18% and -28.2%
same,inhibition,"[17]; measured here: 5 uM single agent, at 5 µM",-4.46% and 4.1%
same,inhibition,[18]; at 0.5 µM,-11.8% (inactive) and -20.1% (inactive)
same,inhibition,"[18]; measured here: with BGB IC20, at 0.5 µM",-26.1% and -41.8%
same,inhibition,"[18]; measured here: with BGB IC20, at 5 µM",-16.8% and -29.8%
same,inhibition,"[18]; measured here: with cisplatin IC20, at 0.5 µM",9.75% and -12.8%
same,inhibition,"[18]; measured here: with cisplatin IC20, at 5 µM",1.05% and -46.6%
same,inhibition,"[18]; single agent, at 5 µM",-10.4% and -9.47%
CN[C@@H]1C[C@@H](c2ccc(Cl)c(Cl)c2)c2ccccc21,fluorescence ratio,[1],0.98 (inactive)
same,inhibition,[2],-3.56% (inactive)
same,inhibition,[3],-3.95% (inactive)
same,fluorescence ratio,[4],0.97 (inactive)
same,z-score,[5],0.266 (inactive)
same,remaining activity,[14],118% (inactive)
same,log fold change Tl+ flux,[13],0.0738 (inactive)
CC[C@]1(O)CC[C@H]2[C@@H]3CCC4=CCCC[C@@H]4[C@H]3CC[C@@]21C,fluorescence ratio,[1],1.02 (inactive)
same,inhibition,[2],-2.77% (inactive)
same,inhibition,[3],1.44% (inactive)
same,fluorescence ratio,[4],1.02 (inactive)
same,log fold change Tl+ flux,F380Y/beta4,-0.128 (active)
same,log fold change Tl+ flux,[13],0.141 (active)
same,log fold change Tl+ flux,R275C/beta4,0.243 (active)
NN=C(N)N,remaining activity,[14],98% (inactive)
same,outcome,[6],inactive
same,outcome,[11],inactive
same,outcome,[12],inactive
C=C1C[C@@H]2[C@H](CC[C@]3(C)C(=O)CC[C@@H]23)[C@@]2(C)C=CC(=O)C=C12,fluorescence ratio,[1],1.07 (inactive)
same,inhibition,[2],2.77% (inactive)
same,inhibition,[3],2.98% (inactive)
same,fluorescence ratio,[4],1.05 (inactive)
same,outcome,[6],inactive
same,outcome,[7],inactive
same,outcome,[8],inactive
same,outcome,[10],inactive
same,outcome,[11],inactive
same,log fold change Tl+ flux,F380Y/beta4,0.013 (inactive)
same,log fold change Tl+ flux,[13],0.0186 (inactive)
same,log fold change Tl+ flux,R275C/beta4,0.0226 (inactive)
